A549 viability: kills or reduces viability of A549 cells in Nrf2 counter-screen; Potency, µM (top dose mostly 46 µM), without a hit: at the top dose activity change, negative = cytotoxicity, actives largely listed as inhibitors; 390,000 compounds, 0.16% hits; A549 ARE-Fluc cells, CellTiter-Fluor viability, 18-24 h; note: % is set by controls: 0 for no effect and ±100 for the full control effect
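Cytotoxicity counterscreen: CellTiter-Fluor fluorescence was measured in A549 ARE_Fluc cells after 18-24 h of compound exposure in a concentration series. The subsequent BugLite luminescent read reports ARE-luciferase activity.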
ATXN2 expr inh: ATXN2 expression inhibition; HEK-293 ATXN2-luciferase reporter, luminescence, 24 h; Potency, µM (highest dose often 57 µM), for inactives: top-dose activity change, negative = inhibition, usual class: inhibitors; 360,000 compounds, 0.72% hits; note: % is set by controls: 0 for no effect and ±100 for the full control effect; nearly all actives have a fitted effect of over 55% in size
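ATXN2-luciferase reporter cells (luciferase flanked by upstream and downstream ATXN2 gene portions) were treated 24 h at 37 °C with compounds at up to 57 uM. SteadyGlo luminescence gave expression; GF-AFC fluorescence gave viability.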
S2 tox: viability counter-screen for ATXN expression inhibitors. S2 cells (HEK-293 line with an ATXN2-luciferase reporter) viability, CellTiter-Fluor protease fluorescence, 24 h. Potency, µM (top dose mostly 56.7 µM), usual class: cytotoxic. 400,000 compounds, 0.49% hits. AID 651635; note: nearly all actives have a fitted effect of over 40% in size
TGFb SMAD3 inh: blocks TGF-b signaling; HepG2 CAGA-GFP TGF-b/SMAD3 reporter, GFP fluorescence, 18 h; TGF-beta stimulated, 500 pg/mL final; Potency, µM (series often up to 46.1 µM), inactives show at the top dose activity, negative = inhibition, hits mostly inhibitors; 410,000 compounds, 1.2% hits; note: % is set by controls: 0 for no effect and ±100 for the full control effect; nearly all actives have a fitted effect of over 65% in size
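HEPG2 CAGA-GFP, 1000 cells/well; 2 h settle, 37 C; cpd via pin tool; TGF-b 500 pg/mL final; 18 h, 37 C; GFP imaging ex488/em500-530; %Activity normalised to -TGF-b and +DMSO controls; CRC fit, curve class.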
HepG2 tox: kills HepG2 cells in TGF-b inhibitor counter-screen. HepG2 CAGA-GFP viability, ATP luminescence, 18 h. 410,000 compounds, 0.76% hits. AID 588856. Potency, µM (doses to about 46.1 µM), without a hit: at the highest dose activity change, negative = cytotoxicity, actives largely listed as cytotoxic
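HepG2 CAGA-GFP cells (1000/well, DMEM with 1% FBS) received compound, then TGF-beta at 500 pg/mL final, and were incubated 18 hours at 37 degrees C. Viability was read by CellTiter-Glo luminescence. Media-only wells were set as complete cell-killing and DMSO as no toxicity.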
Nrf2 block: Nrf2 pathway inhibition; 360,000 compounds, 2.1% hits; A549 ARE-Fluc reporter, luciferase luminescence, 18-24 h; AID 504444; Potency, µM (doses to about 46 µM), for inactives: at the highest dose activity change, negative = inhibition, most hits filed as inhibitors; note: % is set by controls: 0 for no effect and ±100 for the full control effect; nearly all actives have a fitted effect of over 60% in size
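Nrf2 activity is the BugLite luminescence, read 15 min after reagent at room temperature, following CellTiter-Fluor cytotoxicity readout (30 min, 37C). Compound titrations were applied for 18-24 h to 5000 A549 ARE_Fluc cells/well in 5% FBS OPTI-MEM.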
* hit, by the source's call; [ ] = remark or other dose. The list is not random: actives were taken first. Their share in the collection is about 3.8%. Calls come from the whole dose curve; as a rule, active = well fitted curve in the direction sought with a large enough effect; inconclusive = small, poorly fitted or top-dose-only effect, or another doubt; inactive = no such curve, though single readings can be large; an effect the other way counts as inactive or inconclusive. Potency is the fitted concentration of half-maximal effect.

CCCNC(=O)C1(C)CCN(C(=O)Cc2ccc3ccccc3c2)C1 (stereo not drawn) was read as ATXN2 expr inh -3%, S2 tox inactive, TGFb SMAD3 inh 3% and HepG2 tox -16%.
Screening FC(F)(F)c1nc(-c2cccnc2)ncc1-c1nnnn1-c1ccccc1 returned A549 viability -2%, ATXN2 expr inh -22%, S2 tox inactive, TGFb SMAD3 inh 12%, HepG2 tox -11% and Nrf2 block -39%.
CN1/C(=C\C(=O)c2cccnc2)C(C)(C)c2ccccc21 was read as A549 viability -14%, TGFb SMAD3 inh -16%, HepG2 tox -9% and Nrf2 block inconclusive.
CN(C)C1(CNC(=O)C2CCC(=O)N(Cc3ccc(Cl)cc3)C2)CCCCC1 (stereo not drawn) was read as A549 viability 1%, S2 tox inactive, TGFb SMAD3 inh 2%, HepG2 tox 14µM* and Nrf2 block -8%.
Screening CCOC(=O)c1ccc(NC(=O)c2ccc(CN3CCOCC3)cc2)cc1 returned A549 viability inconclusive, ATXN2 expr inh -34%, S2 tox inactive, TGFb SMAD3 inh 3%, HepG2 tox -13% and Nrf2 block 5.2µM*.
Screening Cn1c(SCc2ccc(F)cc2)nc2ccc(C(=O)NCc3ccc(F)cc3)cc21 returned A549 viability inconclusive, ATXN2 expr inh inconclusive, S2 tox inconclusive, TGFb SMAD3 inh inconclusive, HepG2 tox -17% and Nrf2 block 23µM*.
Screening COc1cccc(N2CCN(c3ncnc4c3[nH]c3ccc(F)cc34)CC2C)c1 (stereo not drawn) returned A549 viability 18µM*, ATXN2 expr inh 3.5µM*, S2 tox 10µM*, TGFb SMAD3 inh inconclusive, HepG2 tox -70% and Nrf2 block 6.5µM*.
`CC1CCCC12NC(=O)NC2=O` (stereo not drawn) gave A549 viability -5%, ATXN2 expr inh 0%, S2 tox inactive, TGFb SMAD3 inh 0%, HepG2 tox 0% and Nrf2 block -6%.
For COc1ccc(OC)c(C2=Nn3c(nnc3C3CCCCC3)SC2)c1 the results were A549 viability -18%, ATXN2 expr inh -37%, S2 tox inconclusive, TGFb SMAD3 inh -10%, HepG2 tox -28% and Nrf2 block 21µM*.
N#CN1CCC(NS(=O)(=O)c2ccc(F)cc2)C1 (stereo not drawn) was read as A549 viability -2% and Nrf2 block 8%.
`CCn1ccc2cc(OC)ccc2c1=S` gave A549 viability -14%, ATXN2 expr inh -25%, S2 tox inactive, TGFb SMAD3 inh 1%, HepG2 tox -6% and Nrf2 block -13%.
Screening O=C(Cc1csc(NC(=O)Nc2ccc(Cl)cc2)n1)NCc1ccccn1 returned A549 viability -10%, ATXN2 expr inh 22%, S2 tox inactive, TGFb SMAD3 inh inconclusive, HepG2 tox -16% and Nrf2 block -13%.
Screening COc1ccc(CCC(=O)Nc2c(-c3ccc(N(C)C)cc3)[nH][nH]c2=O)cc1 returned ATXN2 expr inh 20µM*, S2 tox inconclusive, TGFb SMAD3 inh inconclusive and HepG2 tox -89%.
Cc1cc(-c2ccc(C)c(S(=O)(=O)Nc3cccc(C#N)c3)c2)on1 was read as A549 viability -24%, TGFb SMAD3 inh inconclusive, HepG2 tox -22% and Nrf2 block 7.3µM*.
For O=S(=O)(c1ccccc1)c1nc(-c2ccco2)oc1NCc1cccnc1 the results were A549 viability 2%, ATXN2 expr inh 8%, S2 tox inactive, TGFb SMAD3 inh -7% and HepG2 tox 11µM*.
CCOC(=O)c1sc(NC(=O)c2ccc(S(=O)(=O)N3CCOCC3)cc2)nc1-c1ccccc1 was read as A549 viability -6%, S2 tox inactive, TGFb SMAD3 inh -4%, HepG2 tox -7% and Nrf2 block 21µM*.
